Source: PubChem BioAssay
Activity calls are given as the source filed them. The rule behind the calls is not given here.

test system: Neuropilin-2 / VEGF-C interaction (human); assay: small molecules blocking Neuropilin-2/VEGF-C interaction – biochemical, microplate binding format, z-score (AID 743281); settings: microplate NRP2/VEGF-C binding assay; active compounds read low

SMILES	outcome
C=CC[C@@H]1/C=C(\C)C[C@H](C)C[C@H](OC)[C@H]2OC(O)(C(=O)C(=O)N3CCCC[C@H]3C(=O)O[C@H](/C(C)=C/[C@@H]3CC[C@@H](O)[C@H](OC)C3)[C@H](C)[C@@H](O)CC1=O)[C@H](C)C[C@@H]2OC	inactive
CC12C=CC(=O)C=C1CC[C@@H]1[C@@H]2[C@@H](O)CC2(C)[C@H]1CC[C@]2(O)C(=O)COC(=O)CCC(=O)O (stereo not given in full)	inactive
C=C1/C(=C\C=C2/CCCC3(C)[C@@H]([C@H](C)/C=C/[C@@H](O)C4CC4)CC[C@@H]23)C[C@@H](O)C[C@@H]1O (stereo not given in full)	inactive
CC#C[C@]1(O)CC[C@H]2[C@@H]3CCC4=CC(=O)CCC4=C3[C@@H](c3ccc(N(C)C)cc3)CC21C (stereo not given in full)	inactive
CC(=O)O[C@]1(C(C)=O)CC[C@H]2[C@@H]3C=C(C)C4=CC(=O)CCC4(C)[C@H]3CCC21C (stereo not given in full)	inactive
C#C[C@]1(O)CC[C@H]2[C@@H]3CCC4=CC(=O)CC[C@@H]4[C@H]3CCC21CC (stereo not given in full)	inactive
C#C[C@]1(O)CC[C@H]2[C@@H]3CCc4cc(O)ccc4[C@H]3CCC21C (stereo not given in full)	inactive
C[C@@H]1C[C@H]2[C@@H]3CCC4=CC(=O)C=CC4(C)[C@@]3(F)[C@@H](O)CC2(C)[C@H]1C(=O)CO (stereo not given in full)	inactive
CC(C)(C)NC(=O)[C@H]1CC[C@H]2[C@@H]3CC[C@H]4NC(=O)C=CC4(C)[C@H]3CCC12C (stereo not given in full)	inactive
CC[C@H]1OC(=O)[C@H](C)C(=O)[C@H](C)[C@@H](O[C@@H]2O[C@H](C)C[C@H](N(C)C)[C@H]2O)[C@](C)(OC)C[C@@H](C)C(=O)[C@H](C)[C@@H]2N(CCCCn3cnc(-c4cccnc4)c3)C(=O)OC21C (stereo not given in full)	inactive

test system: not listed separately; assay: modulation of C. elegans fzo-1 (AID 1259413);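 note: fzo-1 mutant C. elegans worms in liquid wells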; settings: C. elegans fzo-1 modulator screen, mean read-out; active compounds read high

SMILES	mean signal
CC(=O)O[C@H]1C[C@@H]2CC[C@@H]3[C@H](CCC4(C)[C@H]3C[C@H]([N+]3(C)CCCCC3)[C@@H]4OC(C)=O)C2(C)C[C@@H]1N1CCCCC1 (stereo not given in full)	285 (inactive)
OC[C@H]1O[C@@H](n2cnc3c(NC4CCCC4)nc(Cl)nc32)[C@@H](O)C1O (stereo not given in full)	256 (inactive)
CC12CC[C@@H]3c4ccc(O)cc4CC[C@H]3[C@@H]1CC[C@@H]2O (stereo not given in full)	233 (inactive)
CC12CC[C@@H]3c4ccc(OS(=O)(=O)O)cc4CC[C@H]3[C@@H]1CCC2=O (stereo not given in full)	260 (inactive)
C=CC1=C(C(=O)O)N2C(=O)[C@@H](NC(=O)/C(=N/OCC(=O)O)c3csc(N)n3)[C@H]2SC1	257 (inactive)
C[C@@H]1C[C@H]2[C@@H]3C[C@H](F)C4=CC(=O)C(Cl)=CC4(C)[C@@]3(F)[C@@H](O)CC2(C)[C@@]1(O)C(=O)CO (stereo not given in full)	273 (inactive)
O=C1N[C@H](C(=O)O)CS1	242 (inactive)
C/C=C1/[C@H]2C=C(C)C[C@]1(N)c1ccc(=O)[nH]c1C2	229 (inactive)
CO[C@H]1C=CO[C@@]2(C)Oc3c(C)c(O)c4c(O)c(c(/C=N/N5CCN(C6CCCC6)CC5)c(O)c4c3C2=O)NC(=O)/C(C)=C\C=C[C@H](C)[C@H](O)[C@@H](C)[C@@H](O)[C@@H](C)[C@H](OC(C)=O)[C@@H]1C	288 (inactive)
CCOC(=O)O[C@]1(C(=O)OCCl)CC[C@H]2[C@@H]3CCC4=CC(=O)C=CC4(C)[C@H]3[C@@H](O)CC21C (stereo not given in full)	256 (inactive)
C#C[C@]1(O)CC[C@H]2[C@@H]3[C@H](C)CC4=C(CCC(=O)C4)[C@H]3CCC21C (stereo not given in full)	249 (inactive)
CC(=O)[C@H]1CC[C@H]2[C@@H]3CCC4=CC(=O)CCC4(C)[C@H]3CCC12C (stereo not given in full)	279 (inactive)
N[C@@H](C(=O)N[C@@H]1C(=O)N2C(C(=O)O)=C(CSC3CNNN3)CS[C@H]12)c1ccc(O)cc1 (stereo not given in full) (tested in a mixture with another compound)	239 (inactive)
CO[C@H]1C=CO[C@@]2(C)Oc3c(C)c(O)c4c(O)c(c5c(nc6cc(C)ccn65)c4c3C2=O)NC(=O)/C(C)=C\C=C[C@H](C)[C@H](O)[C@@H](C)[C@@H](O)[C@@H](C)[C@H](OC(C)=O)[C@@H]1C	289 (inactive)
C#C[C@]1(O)CC[C@H]2[C@@H]3CCc4cc(OC)ccc4[C@H]3CCC21C (stereo not given in full)	241 (inactive)
C=C1/C(=C\C=C2/CCCC3(C)[C@@H]([C@H](C)CCCC(C)(C)O)CC[C@@H]23)C[C@@H](O)C[C@@H]1O (stereo not given in full)	260 (inactive)
COc1cc(CNC(=O)CCCC/C=C\C(C)C)ccc1O	250 (inactive)
CC12CCC(=O)C=C1CC[C@@H]1[C@@H]2[C@@H](O)CC2(C)[C@@H](C(=O)CO)CC[C@@H]12 (stereo not given in full)	250 (inactive)
CCC(=O)O[C@]1(C(=O)SCF)[C@H](C)C[C@H]2[C@@H]3C[C@H](F)C4=CC(=O)C=CC4(C)[C@@]3(F)[C@@H](O)CC21C (stereo not given in full)	245 (inactive)
CC(=O)OC12CO[C@@H]1C[C@H](O)[C@@]1(C)C(=O)[C@H](O)C3=C(C)[C@@H](OC(=O)[C@H](O)[C@@H](NC(=O)OC(C)(C)C)c4ccccc4)CC(O)([C@@H](OC(=O)c4ccccc4)[C@H]21)C3(C)C (stereo not given in full)	256 (inactive)
C=CC[C@@H]1/C=C(\C)C[C@H](C)C[C@H](OC)[C@H]2OC(O)(C(=O)C(=O)N3CCCC[C@H]3C(=O)O[C@H](/C(C)=C/[C@@H]3CC[C@@H](O)[C@H](OC)C3)[C@H](C)[C@@H](O)CC1=O)[C@H](C)C[C@@H]2OC	274 (inactive)
CC12C=CC(=O)C=C1CC[C@@H]1[C@@H]2[C@@H](O)CC2(C)[C@H]1CC[C@]2(O)C(=O)COC(=O)CCC(=O)O (stereo not given in full)	283 (inactive)
C=C1/C(=C\C=C2/CCCC3(C)[C@@H]([C@H](C)/C=C/[C@@H](O)C4CC4)CC[C@@H]23)C[C@@H](O)C[C@@H]1O (stereo not given in full)	277 (inactive)
CC#C[C@]1(O)CC[C@H]2[C@@H]3CCC4=CC(=O)CCC4=C3[C@@H](c3ccc(N(C)C)cc3)CC21C (stereo not given in full)	225 (inactive)
CC(=O)O[C@]1(C(C)=O)CC[C@H]2[C@@H]3C=C(C)C4=CC(=O)CCC4(C)[C@H]3CCC21C (stereo not given in full)	261 (inactive)
C#C[C@]1(O)CC[C@H]2[C@@H]3CCC4=CC(=O)CC[C@@H]4[C@H]3CCC21CC (stereo not given in full)	225 (inactive)
C#C[C@]1(O)CC[C@H]2[C@@H]3CCc4cc(O)ccc4[C@H]3CCC21C (stereo not given in full)	242 (inactive)
C[C@@H]1C[C@H]2[C@@H]3CCC4=CC(=O)C=CC4(C)[C@@]3(F)[C@@H](O)CC2(C)[C@H]1C(=O)CO (stereo not given in full)	245 (inactive)
CC(C)(C)NC(=O)[C@H]1CC[C@H]2[C@@H]3CC[C@H]4NC(=O)C=CC4(C)[C@H]3CCC12C (stereo not given in full)	247 (inactive)
CC[C@H]1OC(=O)[C@H](C)C(=O)[C@H](C)[C@@H](O[C@@H]2O[C@H](C)C[C@H](N(C)C)[C@H]2O)[C@](C)(OC)C[C@@H](C)C(=O)[C@H](C)[C@@H]2N(CCCCn3cnc(-c4cccnc4)c3)C(=O)OC21C (stereo not given in full)	205 (inactive)
